Compound activity: PubChem, National Center for Advancing Translational Sciences (NCATS)
Compounds with a hit are over-represented: about 2.2% of the library has one in this group of screens.
VACV Venus inh – qHTS for Stage-Specific Inhibitors of Vaccinia Orthopoxvirus: Venus Reporter Primary qHTS; Vaccinia virus Venus reporter expression, fluorescence; Potency, µM (highest dose often 36.5 µM), usual class: inhibitors; hit rate 0.46% among 330,000; AID 720580, 2013; calls by dose curve; tested in A549 cells; further: nearly all actives have a fitted effect of over 30% in size
FMDV inh – High Throughput Screening for Foot and Mouth Disease Virus Antivirals. AID 1159524, 2015. FMDV antiviral cell-based qHTS. hit rate 1.2% among 410,000. Potency, µM (titrated, usually from 57.9 µM), hits mostly inhibitors; calls by dose curve; tested in HEK293T cells; further: read-out not given here; nearly all actives have a fitted effect of over 45% in size
FBPA Giardia inh – qHTS Assay for Inhibitors of Fructose-1,6-bisphosphate Aldolase from Giardia Lamblia; purified Giardia FBPA; Potency, µM (series often up to 59.6 µM), most hits filed as inhibitors; hit rate 0.71% among 290,000; AID 2451, 2010; active means well fitted inhibition curve with a large enough effect; inconclusive means small, poorly fitted or top-dose-only effect, or effect the other way; further: nearly all actives have a fitted effect of over 55% in size
Target sequence (A8B2U2 whole entry, looked up): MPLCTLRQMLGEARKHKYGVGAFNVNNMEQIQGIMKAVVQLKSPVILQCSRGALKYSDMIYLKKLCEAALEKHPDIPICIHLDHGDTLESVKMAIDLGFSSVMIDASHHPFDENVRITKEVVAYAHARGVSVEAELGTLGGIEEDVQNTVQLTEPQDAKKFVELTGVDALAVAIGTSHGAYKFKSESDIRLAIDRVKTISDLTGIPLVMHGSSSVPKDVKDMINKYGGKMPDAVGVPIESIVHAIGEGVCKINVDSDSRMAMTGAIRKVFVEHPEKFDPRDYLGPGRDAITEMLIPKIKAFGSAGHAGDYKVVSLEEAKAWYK
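40 nM FBPA preincubated 10 min at RT with compound (up to 57.5 uM final), then substrate plus GAPDH/TPI/NAD/arsenate coupling and diaphorase/resazurin added. Fluorescence read after 20 min at RT, 525/598 nm.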
VACV mCherry inh – qHTS for Stage-Specific Inhibitors of Vaccinia Orthopoxvirus: mCherry Reporter Primary qHTS; Vaccinia virus mCherry reporter infection, fluorescence; AID 720579, 2013; hit rate 0.63% among 310,000; Potency, µM (top dose mostly 36.5 µM), hits mostly inhibitors; calls by dose curve; tested in A549 cells; further: nearly all actives have a fitted effect of over 35% in size
Hits are given with their value; ! = repeats disagree; [ ] = another dose, or the depositor's remark.

For O=C(N/N=C/c1ccccc1F)C(=O)N1CCCCCC1 the results were VACV Venus inh inactive, FMDV inh inactive, FBPA Giardia inh inactive and VACV mCherry inh inactive.
For COC(=O)c1cc(=O)n(Cc2ccco2)c(=Nc2ccc(F)cc2)s1 the results were VACV Venus inh inconclusive, FMDV inh 28.2µM, FBPA Giardia inh inactive and VACV mCherry inh inconclusive.
For CCOC(=O)c1c(NC(C)=O)sc2c1CCN(Cc1ccccc1)C2 the results were VACV Venus inh inactive, FMDV inh inactive, FBPA Giardia inh inconclusive and VACV mCherry inh inconclusive.
CN1CCN(c2ccc(-c3ccc4ccccc4n3)cc2)CC1 was read as VACV Venus inh inactive, FMDV inh 1.78µM, FBPA Giardia inh inactive and VACV mCherry inh inactive.
CCn1nc(C)cc1-c1nnc(Sc2ncc([N+](=O)[O-])s2)n1C was read as FMDV inh 28µM and FBPA Giardia inh inactive.
Screening CC(C)(C)c1cc(C(=O)N/N=C/c2ccncc2)n[nH]1 returned FMDV inh inactive.
For CO[C@H]1[C@H](NC(=O)c2ccsc2)c2ccccc2C12CCN(Cc1cc3ccccc3o1)CC2 the results were VACV Venus inh inactive, FMDV inh inconclusive and VACV mCherry inh inactive.
Cc1ccc(S(=O)(=O)N2CCOCC2)cc1NC(=O)c1cc(-c2ccccn2)nc2ccccc12 was read as VACV Venus inh inconclusive, FMDV inh inactive, FBPA Giardia inh inactive and VACV mCherry inh 11µM.
Screening c1ccc(-c2noc(-c3ccc4c(c3)OCO4)n2)cc1 returned VACV Venus inh inactive, FMDV inh 14.1µM, FBPA Giardia inh inactive and VACV mCherry inh inactive.
CCCc1c(C(=O)N/N=C(\C)c2ccccn2)nnn1-c1nonc1N was read as VACV Venus inh inconclusive, FMDV inh inactive and VACV mCherry inh 0.89µM.
Screening O=C(O)CSCC(=O)Nc1ccc(C2CCCCC2)cc1 returned VACV Venus inh inactive, FMDV inh 1.12µM, FBPA Giardia inh inactive and VACV mCherry inh inactive.
Screening Cc1sc2ncnc(N3CCC(C(=O)Nc4ccccc4C(C)(C)C)CC3)c2c1C returned VACV Venus inh inactive, FMDV inh 25.1µM and VACV mCherry inh inactive.
Screening COc1ccc(-c2csc(=Nc3ccccc3)n2CCO)cc1 returned VACV Venus inh inactive, FMDV inh 25.1µM, FBPA Giardia inh inactive and VACV mCherry inh inactive.
`CCC(Oc1ccccc1F)C(=O)N1CCC(c2nc3ccccc3s2)CC1` (configuration not stated) gave VACV Venus inh inactive, FMDV inh 25.1µM and VACV mCherry inh inactive.
`CC(=O)OC1CC2C(C)(C)C=CC(=O)[C@@]2(C)C2CC[C@@]3(C)C(c4ccoc4)OC(=O)C4OC43[C@]12C` (some centres not stated) gave VACV Venus inh inactive, FMDV inh inactive, FBPA Giardia inh inactive and VACV mCherry inh inactive.
Screening CCc1sc(-c2cc3cccc(OC)c3oc2=O)nc1-c1cc(C)ccc1C returned VACV Venus inh inactive and VACV mCherry inh inactive.
Screening O=C(Nc1ccc([N+](=O)[O-])cc1Cl)c1cc(Br)ccc1O returned VACV Venus inh 0.794µM and VACV mCherry inh 3.55µM.
Screening O=S(=O)(c1ccc(Br)cc1)N1CCN(c2nc(-c3cccs3)nc3ccccc23)CC1 returned VACV Venus inh inactive and VACV mCherry inh inactive.
For CC[C@H](C)[C@H](NC(=O)[C@H](CO)NC(=O)[C@H](CC(C)C)NC(=O)[C@H](CO)NC(=O)[C@@H]1CCCN1C(=O)[C@H](CC(N)=O)NC(=O)[C@@H](N)CC(=O)O)C(=O)N[C@@H](CC(=O)O)C(=O)N[C@@H](CC(C)C)C(=O)N[C@H](C(=O)N[C@@H](Cc1ccccc1)C(=O)N[C@@H](Cc1cnc[nH]1)C(=O)N[C@@H](CC(C)C)C(=O)N[C@@H](CC(C)C)C(=O)N[C@@H](CCCNC(=N)N)C(=O)N[C@H](C(=O)N[C@@H](CC(C)C)C(=O)N[C@@H](CC(C)C)C(=O)N[C@@H](CCC(=O)O)C(=O)N[C@@H](CC(C)C)C(=O)N[C@@H](C)C(=O)N[C@@H](CCCNC(=N)N)C(=O)N[C@H](C(=O)N[C@@H](CCC(N)=O)C(=O)N[C@@H](CO)C(=O)N[C@@H](CCC(N)=O)C(=O)N[C@@H](CCCNC(=N)N)C(=O)N[C@@H](CCC(=O)O)C(=O)N[C@@H](CCCNC(=N)N)C(=O)N[C@@H](C)C(=O)N[C@@H](CCC(=O)O)C(=O)N[C@@H](CCC(N)=O)C(=O)N[C@@H](CC(N)=O)C(=O)N[C@@H](CCCNC(=N)N)C(=O)N[C@H](C(=O)N[C@H](C(=O)N[C@@H](Cc1ccccc1)C(=O)N[C@@H](CC(=O)O)C(=O)N[C@@H](CO)C(=O)N[C@H](C(N)=O)C(C)C)[C@@H](C)CC)[C@@H](C)CC)[C@@H](C)O)[C@@H](C)O)[C@@H](C)O the results were FBPA Giardia inh inactive.
`COC(=O)c1c(NC(C)=O)sc2c1CCN(Cc1ccccc1)C2` gave VACV Venus inh inactive, FMDV inh inactive, FBPA Giardia inh inconclusive and VACV mCherry inh inconclusive.
c1ccc(-c2n[nH]c(-c3ccccn3)n2)cc1 was read as VACV Venus inh inactive, FMDV inh inactive, FBPA Giardia inh inactive and VACV mCherry inh inconclusive.
`C[N+]1(CC(=O)c2ccc(Oc3ccc(C(=O)C[N+]4(C)CCOCC4)cc3)cc2)CCOCC1` gave VACV Venus inh inactive and VACV mCherry inh inactive.
`Cc1c(C(=O)N(CCO)C(C)C)cnn1-c1ncc2c(n1)-c1ccccc1CCC2` gave VACV Venus inh inactive, FMDV inh inactive and VACV mCherry inh inactive.
For CCN1C(=O)S/C(=C/c2ccc(Oc3ccc([N+](=O)[O-])cn3)c(OC)c2)C1=O the results were VACV Venus inh inconclusive, FMDV inh inactive, FBPA Giardia inh inactive and VACV mCherry inh inactive.
CCC[C@@H](CN[C@@H](CNC)[C@H](C)CC)NCC1CCC(C(C)(C)C)CC1 (some centres not stated) was read as VACV Venus inh 13µM, FMDV inh inactive, FBPA Giardia inh inconclusive and VACV mCherry inh inconclusive.
For CC(/C=C1\SC(=O)N(CCCC(=O)O)C1=O)=C\c1ccccc1 the results were VACV Venus inh inactive, FMDV inh 0.891µM, FBPA Giardia inh inactive and VACV mCherry inh inactive.
For C=CCSc1nc2sc3c(c2c(=O)[nH]1)CC(C)(C)OC3 the results were VACV Venus inh inactive, FMDV inh inactive and VACV mCherry inh inactive.
`CC1(C)CC2(C)OC(=N)C1(C#N)C2(C#N)C#N` (configuration not stated) gave VACV Venus inh inactive, FMDV inh 22.4µM, FBPA Giardia inh inactive and VACV mCherry inh inactive.
`COc1ccccc1C1CC(c2ccc(Br)cc2)=NN1C(=O)c1cccnc1` (configuration not stated) gave VACV Venus inh inconclusive, FMDV inh 31.6µM, FBPA Giardia inh inactive and VACV mCherry inh inactive.
CC(C)(C)C(=O)Nc1ccc(N=Nc2ccccc2)cc1 was read as VACV Venus inh inactive, FMDV inh 18µM, FBPA Giardia inh inactive and VACV mCherry inh inconclusive.
`NC(=O)COC(=O)c1ccccc1OCC(=O)Nc1ccc(Br)cc1` gave VACV Venus inh inactive and VACV mCherry inh inactive.
Cc1cc(C)c(O)c(-c2n[nH]c3c2C(c2cccc(O)c2)N(Cc2ccco2)C3=O)c1 (configuration not stated) was read as VACV Venus inh inconclusive, FMDV inh inactive, FBPA Giardia inh inactive and VACV mCherry inh 10µM.
Screening O=S(=O)(c1ccc(Cl)cc1)c1snnc1-c1ccccc1 returned VACV Venus inh inconclusive, FMDV inh 10µM, FBPA Giardia inh inactive and VACV mCherry inh inconclusive.
`CSc1ccc(/C=C2\C=Cc3ccc([N+](=O)[O-])cc32)cc1` gave VACV Venus inh inactive and VACV mCherry inh inactive.
`C=C[C@@]1(C)CC[C@H](O)[C@H]2C(=O)CCC[C@@H]21` gave FBPA Giardia inh inactive.
For CCOC(=O)c1ccc(NC(=O)CSc2ccc3ccccc3n2)cc1 the results were VACV Venus inh inactive, FMDV inh inactive and VACV mCherry inh inactive.
`Cc1ccc(N(C)S(=O)(=O)c2cccc(C(=O)Nc3ccc(N4CCOCC4)cc3)c2)cc1` gave FMDV inh 25.1µM.
For Cc1ccccc1NS(=O)(=O)c1cc(C(=O)Nc2cccc([N+](=O)[O-])c2)ccc1C the results were VACV Venus inh 11.2µM, FMDV inh inactive, FBPA Giardia inh inactive and VACV mCherry inh inconclusive.
For COc1ccc(Br)c(OC)c1C(=O)NC(=O)Nc1nc(C)cc(C)n1 the results were VACV Venus inh inactive, FMDV inh inactive, FBPA Giardia inh 19.9µM and VACV mCherry inh inactive.
For O=c1[nH]nc(SCCS(=O)(=O)c2ccc(F)cc2)n1-c1ccc2c(c1)OCCO2 the results were VACV Venus inh 1.6µM, FMDV inh inactive, FBPA Giardia inh inactive and VACV mCherry inh inconclusive.
